MITF act = activators of MITF-driven TRPM1 promoter activity in SK-MEL-5 cells | activation, % at 12.5 µM | hit rate 0.75% among 300,000 | SK-MEL-5 TRPM1-promoter luciferase, 24 h; % of positive control, neutral wells = 0;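 active = mean activation of at least 80% with every replicate also reaching 80%; inconclusive = mean reaches 80% but some replicate falls short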;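 note: 0% = neutral control wells and 100% = parthenolide positive control wells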
HSF1 activator = increases HSF-1 driven luciferase reporter signal. hit rate 1.7% among 300,000. activation, % at 9 µM. AID 504408. NIH3T3-HGL HSF-1 luciferase reporter, MG132, 8 h; 100% = twice DMSO control signal;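 active = mean replicate activation of at least 50% with a set share of replicates each reaching 50%; inconclusive = only one of those two conditions met; inactive = mean below 50% and too few replicates reaching it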;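 note: 0% = median of the neutral control wells and 100% = twice that signal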
esBAF inh = inhibitors of esBAF chromatin remodeling in mouse ES cells; hit rate 2% among 350,000; reporter increase, % at 12.5 µM; Bmi1-luciferase knock-in reporter, 24 h; 100% = twice the neutral-well signal; in the data active = activation above about 40%; inconclusive = no clear call, values can overlap the other calls;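 note: 0% = median of the plate's neutral control wells and 100% = double that signal; a rise in the Bmi1 reporter signal indicates esBAF inhibition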
HSF1 inhib = HSF1 inhibition; activity change, negative = inhibition, % at 7.5 µM (by protocol); NIH3T3-HGL HSE-luciferase, MG132-induced, luminescence 8 h; hits give low values; hit rate 0.77% among 300,000; AID 2098;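 active = more than half of replicate wells show activity change below -50%, luminescence cut by over half; inconclusive = some wells, but at most half, below -50%; inactive = no replicate well below -50%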;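 note: luciferase reports HSF-1 transcriptional activity via heat shock element; 0% = median of DMSO wells and -100% = zero luminescence signal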
SMARCA2 act = increases SMARCA2 function in MMTV reporter cells | hit rate 1% among 370,000 | activation, % at 9.1 µM | AID 652017 | MG213 cells, MMTV-luciferase reporter, dexamethasone, overnight; in the data active = activation above about 7.8%;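 note: 0% = vehicle wells and 100% = reference activator wells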
Wnt bcat act = Wnt/beta-catenin pathway activation; Wnt/beta-catenin reporter cell assay, activator, plate reader; activation, % at 9.35 µM; hit rate 1.2% among 300,000; in the data active = activation above about 30%, passing the limit was not always enough; inconclusive = no clear call, values can overlap the other calls;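 note: 0% = neutral control wells and 100% = positive control wells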
esBAF Ring1 qPCR = confirmation of esBAF inhibitors: Ring1 de-repression in mouse ESCs | 550 tested, under 10 active | mouse ESC E14, Ring1 mRNA RT-qPCR fold change | shares compounds with esBAF inh | AID 743176 | fold change at 33 µM;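 active = Ring1 gene expression raised more than 2-fold over untreated cells in both replicates at either tested dose; inconclusive = only one replicate above 2-fold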;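 note: Ring1 transcript normalised to actin housekeeping signal by TaqMan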
esBAF Fgf4 qPCR = confirmation of esBAF inhibitors: Fgf4 repression in mouse ESCs | shares compounds with esBAF inh | mouse ESC E14, Fgf4 mRNA qPCR fold change; hits give low values | Fgf4 expression fold change at 33 µM | hit rate 4% among 550 | AID 743177;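 active = Fgf4 expression under 0.8 fold of control in both repeat measurements at one or both tested doses; inconclusive = under 0.8 fold in just a single repeat measurement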;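 note: Fgf4 transcript normalised to actin in duplex TaqMan qPCR; cells exposed to compound for 24 h before lysis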
esBAF Bmi1 qPCR = confirmation of esBAF inhibitors: Bmi1 de-repression in mouse ESCs. AID 743180. fold change at 33 µM. shares compounds with esBAF inh. 550 tested, under 10 active. mouse ESE14 ES cells, Bmi1 mRNA qPCR fold; hits give high values;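 active = Bmi1 expression fold change above 6 at either tested concentration, seen in replicate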;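 note: higher fold means more Bmi1 de-repression and stronger esBAF inhibition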
A549 tox SP = cytotoxicity in A549 cells | cell viability change % (negative = cytotoxic), % at 25 µM, hits read low | plate reader | 550 tested, under 10 active | shares compounds with esBAF inh | AID 743188; call rule not given here
HepG2 tox SP = HepG2 cell cytotoxicity at single point; plate reader; hits give low values; AID 743189; activity change, negative = inhibition, % at 25 µM; hit rate 4% among 550; shares compounds with esBAF inh; in the data active = activity change below about -50%
HEK293 tox SP = HEK293 cell cytotoxicity at single point; plate reader; shares compounds with esBAF inh; hit rate 3% among 550; activity change, negative = inhibition, % at 25 µM, hits read low; AID 743190; in the data active = activity change below about -38%, passing the limit was not always enough
The depositor's hits bear a star; ? = inconclusive; / = no result given. Shown are actives, neighbours in structure and some others; about 4.3% of the full set was active somewhere.

SMILES | MITF act | HSF1 activator | esBAF inh | HSF1 inhib | SMARCA2 act | Wnt bcat act | esBAF Ring1 qPCR | esBAF Fgf4 qPCR | esBAF Bmi1 qPCR | A549 tox SP | HepG2 tox SP | HEK293 tox SP
COc1ccc(NC(=O)Nc2ccc3c(c2)C(=O)N([C@H](C)CO)C[C@@H](C)[C@H](CN(C)Cc2ccccc2)OCCCC[C@@H](C)O3)cc1 | / | / | 0 | / | / | / | / | / | / | / | / | /
CCOC(=O)C1(Cc2cccc(OC)c2)CCCN(C(=O)c2ccccc2C)C1 (stereo unspecified) | 72 | 25 | / | 8 | 2 | 35* | / | / | / | / | / | /
CC(C)c1ccc(CNc2ncccn2)cc1 | / | 33 | 55* | 30 | 4 | 11 | 1.2 | 0.83 | 1.7 | -7 | -16 | -11
COc1ccc(NC(=O)N(C)C[C@@H]2Oc3c(NS(=O)(=O)c4ccc(F)cc4)cccc3C(=O)N([C@@H](C)CO)C[C@H]2C)cc1 | / | / | 1 | / | / | / | / | / | / | / | / | /
C=CCNc1nc(NCc2ccc(NC(C)=O)cc2)c2sc(-c3ccccc3)cc2n1 | / | / | 66* | / | -1 | 0 | / | / | / | -69* | -88* | -121*
COc1cc(/C=C/c2ccc3cccc(O)c3n2)cc(OC)c1OC | -78 | 13 | 14 | 7 | -4 | 65* | / | / | / | / | / | /
C[C@@H](NC(=O)C[C@@H]1C=C[C@@H](NC(=O)CN2CCOCC2)[C@@H](CO)O1)c1ccccc1 | / | / | -3 | / | / | / | / | / | / | / | / | /
O=C(NC(=S)Nc1nc(-c2ccc(Br)cc2)cs1)c1ccco1 | 2 | 16 | / | 7 | -4 | 1 | / | / | / | / | / | /
COc1cc(SSc2cc(OC)cc([N+](=O)[O-])c2N)c(N)c([N+](=O)[O-])c1 | -15 | 88* | -16 | 38 | 0 | 1 | / | / | / | / | / | /
C[C@@H]1CCCCO[C@H](CN(C)C(=O)Nc2cccc3ccccc23)[C@H](C)CN([C@H](C)CO)C(=O)c2cc(N(C)C)ccc2O1 | / | / | -1 | / | / | / | / | / | / | / | / | /
O=C(NCCc1nc2ccccc2[nH]1)c1ccc(Cl)c([N+](=O)[O-])c1 | -5 | ? | / | 19 | -2 | -5 | / | / | / | / | / | /
CCOC(=O)C1CN(S(=O)(=O)c2ccc(OC)cc2)c2cc(CC(=O)OC)ccc2O1 (stereo unspecified) | 4 | -15 | -1 | 0 | -3 | 0 | / | / | / | / | / | /
c1ccc(-c2ccc3[nH]ccc3c2)cc1 | 93* | / | 59* | / | 5 | 17 | 1 | 0.99 | 2.1 | 2 | -17 | 8
Cc1ccc(S(=O)(=O)Nc2ccc3c(c2)C(=O)N([C@H](C)CO)C[C@H](C)[C@@H](CN(C)S(=O)(=O)c2ccc(F)cc2)O3)cc1 | / | / | -5 | / | / | / | / | / | / | / | / | /
CC/C(=N\NC(=O)c1cc(C2CC2)[nH]n1)c1ccccc1 | 68 | -9 | 56* | -13 | 2 | 9 | 1.5 | 0.8 | 1.6 | 1 | -7 | -4
CC1CCN(c2oc(-c3cccc4ccccc34)nc2C#N)CC1 | ? | 29 | 67* | 3 | -2 | -4 | 0.97 | 0.95 | 1.5 | -1 | -53* | -19
Cc1ccc(NC(=O)Nc2ccc(F)cc2)cc1Cl | 43 | 16 | 68* | 6 | 1 | 8 | 1.3 | 0.97 | 1.6 | -2 | -34 | -3
Cc1cc(-c2ccco2)n(-c2ccccc2)n1 | -2 | 18 | / | 10 | 0 | 9 | / | / | / | / | / | /
Cc1ccc(C(=O)/C=C\C(=O)c2ccc(C)cc2)cc1 | 3 | 294* | / | 231 | 2 | 1 | / | / | / | / | / | /
Oc1ccc(Cl)cc1C=NN1CCCCCC1 | 47 | / | 66* | / | -2 | 49* | 1.1 | 1 | 1.8 | -4 | 16 | -29
Cc1c(C(=O)OC2CCC(C)CC2)[nH]c2c1C(=O)CCC2 (stereo unspecified) | / | 31 | -4 | 17 | 0 | ? | / | / | / | / | / | /
Cc1ccc(S(=O)(=O)Nc2ccc3c(c2)CC(=O)N([C@@H](C)CO)C[C@H](C)[C@@H](CN(C)S(=O)(=O)c2ccc(Cl)cc2)O3)cc1 | / | / | 0 | / | / | / | / | / | / | / | / | /
COc1ccccc1C(=O)N=c1sc2c(C)ccc(OC)c2n1C | ? | 37 | 38 | 5 | 4 | 23 | / | / | / | / | / | /
C=CCNc1oc(-c2ccc(OC)cc2)nc1C#N | 63 | 11 | 79* | 12 | 0 | / | 0.95 | 0.92 | 1.4 | -2 | 10 | -12
CSc1nnc(NC(=O)C23CC4CC(CC(C4)C2)C3)s1 | 46 | 21 | 58* | 12 | 2 | 13 | 1.1 | ? | 1 | -15 | -22 | -8
SMILES | MITF act | HSF1 activator | esBAF inh | HSF1 inhib | SMARCA2 act | Wnt bcat act | esBAF Ring1 qPCR | esBAF Fgf4 qPCR | esBAF Bmi1 qPCR | A549 tox SP | HepG2 tox SP | HEK293 tox SP
Clc1ccc(-c2cnnc(-c3ccccn3)n2)cc1 | ? | / | 83* | / | 5 | 25 | 1.2 | 1.3 | 2 | -23 | -31 | -21
Cc1ccc2cc(CN(Cc3ccco3)C(=S)NCC3CCCO3)c(=O)[nH]c2c1C (stereo unspecified) | -10 | 43 | 5 | 27 | -2 | -4 | / | / | / | / | / | /
O=C(c1ccncc1)N(c1ccc(N2CCOCC2)cc1)C(c1ccccc1)c1nc2ccccc2[nH]1 (stereo unspecified) | / | / | 48* | / | 3 | -2 | 1.1 | 1.1 | 1.4 | 1 | -9 | -5
C[C@@H]1CN([C@H](C)CO)C(=O)Cc2cc(NS(C)(=O)=O)ccc2O[C@H]1CN(C)S(=O)(=O)c1cn(C)cn1 | / | / | -1 | / | / | / | / | / | / | / | / | /
Clc1ccc(-c2c[nH]c3ccccc23)nn1 | 1 | 15 | 27 | 3 | 2 | -12 | / | / | / | / | / | /
O=C(Nc1ccc2oc(-c3ccncc3)nc2c1)c1ccccc1 | 1 | -1 | 11 | 4 | -3 | 0 | / | / | / | / | / | /
COc1ccc2nc(C(c3ccc(C)cc3)n3c(-c4ccccc4Br)nc4ccccc43)[nH]c2c1 (stereo unspecified) | / | / | ? | / | 6 | -3 | 0.96 | 1.2 | 1.7 | -8 | 4 | -25
Oc1cccc(/C=N/N2CCCCC2)c1O | 67 | 10 | 61* | -6 | 3 | ? | 1 | 1.2 | 1.9 | -12 | -43 | -16
CC(=O)Nc1ccc2nc(C)n(Cc3ccc(Cl)cc3)c(=O)c2c1 | / | 9 | 55* | 7 | 3 | / | 1.6 | 0.81 | 1.3 | -6 | -12 | -17
COc1ccc(S(=O)(=O)N(C)C[C@H]2Oc3ccc(NS(=O)(=O)c4ccc(F)cc4)cc3C(=O)N([C@@H](C)CO)C[C@@H]2C)cc1 | / | / | 3 | / | / | / | / | / | / | / | / | /
COc1ccc(CNC(=O)Nc2cccc(C)c2)cc1 | 75 | 10 | 67* | 24 | 8 | 35* | 1.2 | 1.1 | 1.4 | 0 | 2 | 3
CCc1cccc(NC(=O)C2CCN(c3ncnc4sc(C)c(C)c34)CC2)c1 | / | / | 6 | / | -1 | -1 | / | / | / | / | / | /

Screens from PubChem BioAssay.
